The list is not random: actives were taken first. Their share in the collection is about 1.5%.
Mtb MenB inh – M. tuberculosis MenB inhibitors, primary screen, biochemical, absorbance; 1,4-dihydroxy-2-naphthoyl-CoA synthase (Mycobacterium tuberculosis (strain ATCC 25618 / …; MenB enzyme assay, absorbance read-out; inhibition, % (no concentration beside the values); actives 0.43% (n = 100,000); AID 540299, 2011; in the data active = inhibition above about 21%, passing the limit was not always enough
AID504770 – growth inhibition of E. coli YBA685, primary screen, V. cholerae RctB inhibitors; E. coli YBA685 rctB-dependent plasmid, OD600 growth, 3 h; active compounds read low; z-score (test concentration not listed); actives 0.27% (n = 130,000); in the data active = z-score below about -2, passing the limit was not always enough
Mtb MbtI inh – MbtI salicylate synthase inhibitors, primary screen, biochemical, fluorescence intensity; P9WFX0; purified MbtI enzyme, fluorescence intensity read-out; inhibition, % (test concentration not listed); actives 0.89% (n = 100,000); AID 493033, 2011; in the data active = inhibition mostly above about 56%, no sharp cut-off; inactive = mostly below about 77%
PV pol inh – poliovirus RdRp elongation inhibitors, primary screen, biochemical, fluorescence polarization, total intensity | Genome polyprotein (Poliovirus type 1 (strain Mahoney)), P03300 | poliovirus polymerase elongation; active compounds read low | % elongation, % (compound at 16.7 µg/mL) | actives 0.66% (n = 150,000); in the data active = % elongation below about 90%
Target sequence (P03300 1749-2209 limits assumed): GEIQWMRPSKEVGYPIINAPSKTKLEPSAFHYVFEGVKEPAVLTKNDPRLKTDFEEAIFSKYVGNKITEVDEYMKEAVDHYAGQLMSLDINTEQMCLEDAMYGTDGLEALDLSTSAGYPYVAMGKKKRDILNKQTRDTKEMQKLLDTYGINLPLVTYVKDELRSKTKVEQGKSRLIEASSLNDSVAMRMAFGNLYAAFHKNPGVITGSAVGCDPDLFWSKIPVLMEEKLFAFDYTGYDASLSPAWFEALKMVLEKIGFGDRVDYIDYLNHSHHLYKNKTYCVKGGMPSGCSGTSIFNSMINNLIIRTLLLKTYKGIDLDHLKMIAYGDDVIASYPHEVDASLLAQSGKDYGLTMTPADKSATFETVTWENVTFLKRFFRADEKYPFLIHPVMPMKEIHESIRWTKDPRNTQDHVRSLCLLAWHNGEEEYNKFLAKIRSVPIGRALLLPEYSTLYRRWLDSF
The depositor's hits bear a star; / = no result shown.

SMILES	Mtb MenB inh	AID504770	Mtb MbtI inh	PV pol inh
CC(C)OC(=O)Cn1c(C2CC2)nc2ccccc2c1=O	31*	1.3	4	101
CCOC(=O)C(C#N)=c1sc(=C(C#N)C(=O)OCC)s1	-19	0.55	76*	88*
COc1cccc2cc(C(C)N(CCCN3CCOCC3)C(=S)Nc3cccc(Cl)c3C)oc12 (stereo not given)	-25	0.6	-7	99
CCN(CC)c1ccc(NC(=S)NC(C)C)cc1	-10	0.55	29	100
COc1ccccc1NC(=O)CSCC(N)=O	-24	1.1	95*	102
Cc1ccc(C(=O)Nc2nncs2)cc1	26*	-0.55	16	101
Cc1cc(F)c(F)c(C(=O)N2CCCCCC2)c1Cl	34*	1.4	2	103
CCCc1nc2c(sc3nc4c(cc32)COC(C)(C)C4)c(=O)n1N	-3	0.6	-40	99
S=C(c1cccc(Br)c1)N1CCNCC1	-14	-0.95	4	/
Nc1sc(=S)nc2ccccc12	-99	-0.35	52*	97
COc1ccc(CC(=O)Nc2nc(-c3ccccc3)cs2)cc1	/	1.3	4	101
COc1ccc(C(=O)NCCc2ccccn2)cc1S(=O)(=O)NC1CCCC1	1	-0.1	0	100
CC(C#N)Sc1nnc(-c2cccs2)n1CC1CCCO1 (stereo not given)	-44	-0.7	-3	99
CSc1nnc(NC(=O)c2ccco2)s1	/	-1.1	/	/
O=C1CSC(N2CCOCC2)=N1	5	-1.3	-10	103
O=C(NC1CCN(Cc2ccccc2)CC1)c1ccc(Cn2c(=O)c3ccccc3n(Cc3ccccc3)c2=O)cc1	/	/	/	73*
CCC(C)CCCNc1n[nH]c(=S)s1 (stereo not given)	-19	0.3	98*	96
CC(C)(C)c1cn2c3ccccc3n(N)c2n1	-21	0.85	33	101
CCC(C(=O)Nc1cccc(OC)c1)n1nc(-c2ccc(OC)cc2)ccc1=O (stereo not given)	/	0.35	7	/
O=S(=O)(/N=C(\N=C1CCN(c2ccccc2)N1)c1ccccc1)c1ccccc1	-8	0.55	2	106
O=C1C=CC(=O)N1c1cccc2ccccc12	/	-0.6	89*	101
Clc1ncnc2sc3c(c12)CCC3	1	-0.45	89*	97
FC(F)(F)CN(Cn1nc(-c2ccco2)oc1=S)Cn1nc(-c2ccco2)oc1=S	-8	-0.2	80	76*
COc1cccc(N=C2NNC(C)=C(C(=O)N(C)C)S2)c1	-7	-0.75	59*	83*
O=C(Cc1coc2cc(O)ccc12)OCC(=O)c1ccc2[nH]c(=O)[nH]c2c1	-12	-0.35	-7	72*
SMILES	Mtb MenB inh	AID504770	Mtb MbtI inh	PV pol inh
O=c1cc(CSc2nnnn2-c2ccccc2)nc(Nc2ccc(F)cc2)[nH]1	/	-3.3*	-10	/
CC(C)CN(CC(C)C)C(=O)C1CCCCC1C(=O)O (stereo not given)	30*	1.9	7	102
CNC(=O)c1sc(NCc2ccco2)nc1C	-25	0.15	98*	77*
C=CCn1c(C)cc(C(=O)CSC2=Nc3ccccc3C3CC=NN23)c1C (stereo not given)	55*	-0.5	4	102
COc1ccc(Cn2c(C)c(CNC(C)(C)C)c(C(=O)O)c2C)cc1	12	-1.2	8	100
C=CCn1c(CSc2ccc(C)cc2)n[nH]c1=S	-75	-0.15	74*	96
O=C(Oc1cccc(Cl)c1Cl)c1ccncc1	1	-1.5	-2	4.0*
CN(C)C(=O)COC(=O)c1cc2ccccc2oc1=O	-23	-0.95	41	103
CCSc1nsc(NC(=O)Nc2cccc(F)c2)n1	15	-2.8*	20	102
COc1ccc(-c2nc(N)s[n+]2-c2ccccc2)cc1	/	1.5	98*	102
C=CCn1c(SC)nc2c1c(=O)[nH]c(=O)n2C	-28	0.55	96*	99
N#Cc1c(-c2ccccc2)cc(-c2ccccc2)nc1SCC(O)CS(=O)(=O)Cc1ccc(Cl)cc1 (stereo not given)	/	/	/	89*
NCCn1ccc2ccccc21	-18	-0.45	6	99
O=C(Nc1ccccc1)N1CCCCC1	2	-0.85	-9	101
CCOc1cc(S(=O)(=O)NCc2ccc(OC)cc2)c(OCC)cc1-n1cnnn1	23	1.6	48	102
O=C1c2ccccc2C(=O)N1CCSC1=Nc2ccccc2C2CC=NN12 (stereo not given)	34*	0.65	-1	105
Cc1cc(C)cc(NC(=O)/C=C\C(=O)O)c1	9	0.15	-2	99
C=CCC(O)(CN)CC=C	32*	1.6	1	103
S=C(SN1CCOCC1)N1CCOCC1	-69	-0.55	/	77*
